Screening data: PubChem BioAssay, National Center for Advancing Translational Sciences (NCATS)
Shown are actives, neighbours in structure and some others; about 3.2% of the full set was active somewhere.
Coupling enz = counter-screen for Giardia aldolase inhibitors: coupling enzyme system | activity change, negative = inhibition, % at 58.2 µM, hits read low | coupling enzyme system counterscreen, AmpLite Red fluorescence | 0.67% of 290,000 active | AID 2472; in the data active = activity change below about -30%
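Counterscreen lacking aldolase: glyceraldehyde-3-phosphate coupling-enzyme reagent preincubated 10 min at RT with compound (at 57.5 uM final), then substrate/coupling system with AmpLite Red added; fluorescence read at 525/598 nm after 20 min RT.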
USP2a inh = inhibitors of human ubiquitin-specific protease USP2a; USP2 core, Ub-CHOP2 coupled fluorogenic reporter, 485/531; O75604; Potency, µM (titrated, usually from 38.3 µM), without a hit: top-dose activity change, negative = inhibition, most hits filed as inhibitors; 0.01% of 330,000 active; AID 463254;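 note: potency is the fitted concentration of half-maximal effect; plate controls were DMSO wells for no effect and full inhibition by NEM control for full effect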
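Cell-free coupled assay: 10nM USP2 core preincubated 30min RT with compound in Tris-HCl pH 8.0/CaCl2/CHAPS buffer, then 25nM Ub-CHOP2 and 25nM reporter substrate; fluorescence (Ex 485/Em 531) read after 60min RT, normalized to NEM inhibition, concentration-response curves fitted.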
PLK1 PBD block = inhibitors of human PLK1 polo-box domain binding; P53350; Plk1 PBD binding of FITC phosphopeptide, fluorescence polarization; Potency, µM, without a hit: max response, negative = inhibition, most hits filed as inhibitors; 2.8% of 360,000 active; AID 720504; note: potency is the fitted concentration of half-maximal effect; series mostly up to about 57 µM; nearly all actives have a fitted effect of over 65% in size
GALK inhibitor = galactokinase (human) inhibition; Purified GALK, Kinase-Glo residual ATP luminescence; Potency, µM (doses to about 57.5 µM), without a hit: top-dose activity change, negative = inhibition, usual class: inhibitors; 0.007% of 270,000 active; AID 1868; note: potency is the fitted concentration of half-maximal effect
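Kinase-Glo Plus luminescence measured ATP left after a 1 h room-temperature reaction. The reaction used 5 nM GALK, 100 uM galactose and 35 uM ATP at pH 8.0 (20 mM HEPES, 5 mM MgCl2, 60 mM NaCl, 1 mM DTT, 0.01% BSA).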
USP1-UAF1 inh = blocks the human USP1/UAF1 deubiquitinase complex; O94782; recombinant USP1/UAF1, Ub-Rhodamine cleavage fluorescence; Potency, µM (top dose mostly 57.1 µM), without a hit: top-dose activity change, negative = inhibition, most hits filed as inhibitors; 0.23% of 390,000 active; AID 743255; note: potency is the fitted concentration of half-maximal effect; nearly all actives have a fitted effect of over 60% in size
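Step one: compound is pinned into 1nM USP1/UAF1 in HEPES pH 7.8 buffer with TCEP. Step two: 15 min room-temperature incubation. Step three: Ub-Rho (150nM final) starts cleavage, tracked by fluorescence over six one-minute reads.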
VDR inh = inhibitors of human vitamin D receptor | 0.93% of 400,000 active | Potency, µM, inactives show max response, negative = inhibition, hits mostly inhibitors | P11473 | VDR-SRC2-3 peptide fluorescence polarization, 2 h; note: potency is the fitted concentration of half-maximal effect
Target sequence (P11473 whole entry, looked up): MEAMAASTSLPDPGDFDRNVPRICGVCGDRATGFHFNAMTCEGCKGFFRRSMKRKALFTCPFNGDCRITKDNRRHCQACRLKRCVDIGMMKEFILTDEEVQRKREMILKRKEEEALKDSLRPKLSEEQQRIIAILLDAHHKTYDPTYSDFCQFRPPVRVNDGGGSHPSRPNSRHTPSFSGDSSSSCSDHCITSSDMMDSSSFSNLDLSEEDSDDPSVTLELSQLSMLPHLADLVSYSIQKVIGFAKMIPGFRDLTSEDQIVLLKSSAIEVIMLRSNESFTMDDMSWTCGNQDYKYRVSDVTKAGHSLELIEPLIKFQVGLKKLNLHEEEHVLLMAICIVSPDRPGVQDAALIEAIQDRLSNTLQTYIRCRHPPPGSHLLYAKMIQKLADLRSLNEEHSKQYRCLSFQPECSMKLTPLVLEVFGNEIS
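Fluorescence polarization assay measuring small-molecule disruption of VDR binding to the coregulator peptide SRC2-3. Compounds were pin-transferred (23 nl) into the reagent mix and incubated 2 h at room temperature before reading.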
Numbers without * were called inactive. Unless noted, calls come from the whole dose curve; as a rule, active = well fitted curve in the direction sought with a large enough effect; inconclusive = small, poorly fitted or top-dose-only effect, or another doubt; inactive = no such curve, though single readings can be large; an effect the other way counts as inactive or inconclusive. Unless noted, % is set by controls: 0 for no effect and ±100 for the full control effect.

For C=C(N(C)C)[C@]1(C)C[C@H]1[C@H](NC(=O)CNC(=O)OCc1ccccc1)c1ccccc1 the results were Coupling enz 2.9.
For Cc1ccc(NCCC(=O)c2cccc([N+](=O)[O-])c2)cc1 the results were Coupling enz 0.9, USP2a inh 1.1%, PLK1 PBD block inconclusive, GALK inhibitor 3.7%, USP1-UAF1 inh -7.3% and VDR inh -28.6%.
`CC1=C(C(=O)OCc2ccccc2)C(C2CC2)NC(=O)N1CCCCCC(=O)O` (stereo unspecified) gave Coupling enz 0.3.
Cc1ccccc1NC(=O)CSc1nc(N2CCCCC2)nc(N2CCCCC2)n1 was read as Coupling enz 1.9, USP2a inh 1.2%, PLK1 PBD block 2.1%, GALK inhibitor 0.1%, USP1-UAF1 inh -0.7% and VDR inh -1.2%.
For CCOC(=O)c1c(CN(C)C)n(C)c2c(O)c(N=NC(N)=O)c3ccc(Br)cc3c12 the results were Coupling enz -30.6*, USP2a inh -1.1%, PLK1 PBD block 21.2µM*, USP1-UAF1 inh 35.5µM* and VDR inh inconclusive.
COc1ccccc1NS(=O)(=O)c1cc(NC(=O)c2cc[n+]([O-])cc2)ccc1N1CCCC1 was read as Coupling enz -0.4, USP2a inh -12.1%, PLK1 PBD block 2.99µM*, GALK inhibitor 8.8%, USP1-UAF1 inh -13.8% and VDR inh -29.9%.
For O=[N+]([O-])c1ccc(COc2ccccc2/C=N/O)cc1 the results were Coupling enz 2.7, USP2a inh 4.4%, PLK1 PBD block 4.8%, GALK inhibitor 0.3%, USP1-UAF1 inh -19.3% and VDR inh -7.1%.
C=CCN1CCN(C(=O)CCc2ccccc2)CC1 was read as Coupling enz 6.7, USP2a inh 3.6%, PLK1 PBD block -4.9%, GALK inhibitor 0.0%, USP1-UAF1 inh inconclusive and VDR inh 2.1%.
`CC(/C=C1\SC(=O)N(CCCC(=O)O)C1=O)=C\c1ccccc1` gave Coupling enz 9.9, USP2a inh 3.9%, PLK1 PBD block -4.4%, GALK inhibitor -0.4%, USP1-UAF1 inh -23.0% and VDR inh -12.6%.
For Cc1cc(NC(=O)CSc2ccc(F)cc2)no1 the results were Coupling enz 0.6, USP2a inh 13.4%, PLK1 PBD block -1.5%, GALK inhibitor -1.6%, USP1-UAF1 inh -6.8% and VDR inh -19.4%.
`CC(=O)N(C1CC(C)C(C#N)(C#N)C1(C#N)C#N)N(C)C` (stereo unspecified) gave Coupling enz -2.0, USP2a inh 1.6%, PLK1 PBD block 2.38µM*, GALK inhibitor -1.1%, USP1-UAF1 inh -1.1% and VDR inh 35.5µM*.
Cn1nc(C(C)(C)C)c([N+](=O)[O-])c1C(=O)NCCO was read as Coupling enz -2.0, USP2a inh 1.0%, PLK1 PBD block 23.8µM*, GALK inhibitor 0.4%, USP1-UAF1 inh -12.2% and VDR inh inconclusive.
Screening CCNC(=O)c1ccccc1-c1nc(-c2ccccc2OC)no1 returned Coupling enz 0.1, USP2a inh 9.8%, PLK1 PBD block 2.1%, GALK inhibitor -0.5%, USP1-UAF1 inh -22.7% and VDR inh -10.9%.
For O=C1CCCCCN1Sc1ccccc1 the results were Coupling enz -1.2, USP2a inh 6.7%, PLK1 PBD block 1.06µM*, GALK inhibitor -1.6%, USP1-UAF1 inh -26.1% and VDR inh 12.6µM*.
CCCc1cc(=O)oc2cc(C)cc(OCC(=O)NC3CCN(Cc4ccccc4)CC3)c12 was read as Coupling enz -0.6, USP2a inh -0.7%, PLK1 PBD block -15.6%, GALK inhibitor -2.2%, USP1-UAF1 inh 2.4% and VDR inh -4.3%.
For COc1ccccc1NS(=O)(=O)c1ccc(O)c(NC(=S)NCC2CCCO2)c1 (stereo unspecified) the results were Coupling enz 3.0, USP2a inh -0.2%, PLK1 PBD block 13.4µM*, USP1-UAF1 inh -10.1% and VDR inh -29.7%.
For CCOC(=O)C1CCN(C(=O)c2cccnc2)CC1 the results were Coupling enz 0.2, USP2a inh -0.9%, PLK1 PBD block -8.9%, GALK inhibitor 3.0%, USP1-UAF1 inh -8.7% and VDR inh -5.8%.
Screening CN(C(=O)CSc1nc(-c2ccccc2)cn1N)C(c1ccccc1)c1ccccc1 returned Coupling enz -2.9, USP2a inh -0.6%, PLK1 PBD block -7.9%, GALK inhibitor 3.3%, USP1-UAF1 inh inconclusive and VDR inh -13.5%.
`Cc1cc(C)c2nc(-c3ccccn3)cc(C(=O)Nc3ccc(S(=O)(=O)Nc4cc(C)on4)cc3)c2c1` gave USP2a inh -6.2%, PLK1 PBD block 21.2µM*, GALK inhibitor 3.3%, USP1-UAF1 inh inconclusive and VDR inh inconclusive.
Fc1ccc(-c2onc3ccc(C4OCCO4)cc23)cc1 was read as Coupling enz -0.3, USP2a inh 8.6%, PLK1 PBD block -12.2%, GALK inhibitor 4.2%, USP1-UAF1 inh -7.7% and VDR inh 15.0%.
Screening CC(C)(C)OC(=O)N(CCc1ccccc1)Cc1cccc(OCc2cccc(NC(=O)c3ccccc3)c2)c1 returned PLK1 PBD block 23.8µM*, USP1-UAF1 inh -12.0% and VDR inh inconclusive.
Screening Cn1ccc2c(-c3ccc(F)cc3F)cc3c(c21)C1CCC3C1 (stereo unspecified) returned PLK1 PBD block -2.5%.
Cc1cc(Nc2ccc(Br)c(C)c2)n2nc(C)nc2n1 was read as Coupling enz 2.6, USP2a inh 3.2%, PLK1 PBD block 29.9µM*, GALK inhibitor 0.4%, USP1-UAF1 inh -2.1% and VDR inh inconclusive.
For COc1ccc(/C=C2/SC(=S)N(Cc3ccccc3)C2=O)cc1O the results were Coupling enz -0.9, USP2a inh -9.3%, PLK1 PBD block -0.7%, USP1-UAF1 inh -9.7% and VDR inh 12.8%.
`COc1ccc2c(C)cc(=S)[nH]c2c1` gave Coupling enz -1.7, USP2a inh 1.8%, PLK1 PBD block 10.6µM*, GALK inhibitor 9.9%, USP1-UAF1 inh -6.4% and VDR inh -3.7%.
For CC1CCN(C(=O)c2ccc(S(=O)(=O)Cc3ccccc3F)c([N+](=O)[O-])c2)CC1 the results were Coupling enz 2.2, USP2a inh 3.6%, PLK1 PBD block -13.3%, GALK inhibitor -3.0%, USP1-UAF1 inh -18.2% and VDR inh 0.7%.
Screening N#Cc1c(-c2cccs2)nc(SCc2ccc(Cl)cc2)[nH]c1=O returned Coupling enz 25.9, USP2a inh inconclusive, PLK1 PBD block 21.2µM*, GALK inhibitor -12.0%, USP1-UAF1 inh inconclusive and VDR inh -5.0%.
